# A number with no mark means an inactive call. Records with an inconclusive call do not appear. Entries that show only a call come without a potency. Active and inactive are the calls of the source. Unless noted, calls come from the whole dose curve; as a rule, active = well fitted curve in the direction sought with a large enough effect in the repeat runs; inconclusive = weak or mixed curves; inactive = no such curve, though single readings can be large; an effect the other way counts as inactive or inconclusive.
# What was measured:
# [1] = qHTS assay for small molecule agonists of the p53 signaling pathway (AID 651631; calls by dose curve; note: nearly all actives have a fitted effect of over 15% in size; note: potency is the fitted concentration of half-maximal effect)
# Summary of the method: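 Agonist mode screen using a stably integrated beta-lactamase gene under p53 response elements in HCT-116 cells. Compound exposure lasts 16 h at 37 °C; fluorescence intensity is measured following 2 h FRET substrate loading.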
# [2] = qHTS assay for small molecules that induce genotoxicity in human embryonic kidney cells expressing luciferase-tagged ATAD5 (AID 651632); note: nearly all actives have a fitted effect of over 15% in size
# Summary of the method: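 Quantitative HTS in HEK293T expressing luciferase-tagged ATAD5, whose levels rise upon DNA damage. Exposure ran 16 hr at 37C and 5% CO2, with luminescence read 30 min after Amplite addition at room temperature.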
# [3] = qHTS assay for small molecule agonists of the p53 signaling pathway - cell viability (AID 651633; calls by dose curve;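 note: p53RE-bla HCT reporter cells with a stable beta-lactamase p53 reporter; series mostly up to about 83 µM; nearly all actives have a fitted effect of over 30% in size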)
# Summary of the method: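 Viability counter-read: CellTiter-Glo luminescence (30 min, room temperature) in the same p53RE-bla plates. These plates had been exposed to compounds for 16 h at 37 C.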
# [4] = qHTS assay for small molecules that induce genotoxicity in human embryonic kidney cells expressing luciferase-tagged ATAD5 - cell viability (AID 651634; calls by dose curve; note: nearly all actives have a fitted effect of over 25% in size)
# Summary of the method: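 After 15.5 hr incubation with compound at 37C, 5% CO2, HEK293T ATAD5-luciferase cells received CellTiter-Fluor reagent; fluorescence intensity was quantified following 30 min at 37C.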
# [5] = qHTS assay for small molecule disruptors of the mitochondrial membrane potential - cell viability (AID 720634; calls by dose curve;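 note: human HepG2 liver cancer cells; series mostly up to about 83 µM; nearly all actives have a fitted effect of over 20% in size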)
# Summary of the method: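 ATP-based luminescent viability readout (CellTiter-Glo, 30 min, room temperature) in HepG2 cells multiplexed with the m-MPI membrane potential dye; compound exposure lasted 1 hr at 37 C.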
# [6] = qHTS assay to test for compound auto fluorescence at 590 nm (red) in HepG2 cells (AID 720674)
# Summary of the method: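 Red autofluorescence (Ex/Em 540/590 nm, Rose Bengal sodium equivalents) was measured in HepG2 cells, 2,000 per well in MEM plus 10% FBS, plated overnight at 37 C. Readings were taken 1 hr after adding 23 nL compound or DMSO, at 37 C and 5% CO2.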
# [7] = qHTS assay to test for compound auto fluorescence at 535 nm (green) in HepG2 cells (AID 720675)
# [8] = qHTS assay to test for compound auto fluorescence at 590 nm (red) in HEK293 cells (AID 720679)
# Summary of the method: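 Red autofluorescence, HEK293 cells: 2,000 cells/well; attach 4-5 hr 37C; add 23 nL cpd or DMSO; incubate o/n 37C 5% CO2; read Ex540/Em590; Rose Bengal sodium reference.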
# [9] = qHTS assay to test for compound auto fluorescence at 535 nm (green) in HEK293 cells (AID 720680)
# [10] = qHTS assay to test for compound auto fluorescence at 460 nm (blue) in HEK293 cell free culture (AID 720681)
# Summary of the method: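 Blue fluorescence (Ex 405/Em 460 nm, triamterene-equivalent) was read immediately after pin transfer of compound or DMSO into medium (DMEM, 10% FBS) without cells.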
# [11] = qHTS assay to test for compound auto fluorescence at 590 nm (red) in HEK293 cell free culture (AID 720683)
# Summary of the method: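 Red-channel autofluorescence of compounds in culture medium (DMEM, 10% FBS), no cells, measured at 540/590 nm. Rose Bengal sodium is the reference fluorophore for equivalence.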
# [12] = qHTS assay to test for compound auto fluorescence at 590 nm (red) in HepG2 cell free culture (AID 720684)
# Summary of the method: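 Cell-free; medium MEM + 10% FBS; compound or DMSO added by pintool; read Ex 540/Em 590 nm; Rose Bengal sodium as red reference fluorophore.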
# [13] = qHTS assay to test for compound auto fluorescence at 460 nm (blue) in HepG2 cell free culture (AID 720685)
# Summary of the method: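 Cell-free plates of MEM plus 10% FBS received 23 nL compound or DMSO vehicle; blue-channel (405/460 nm) intensity scored against triamterene as reference fluorophore.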
# [14] = qHTS assay to test for compound auto fluorescence at 535 nm (green) in HepG2 cell free culture (AID 720686)
# [15] = qHTS assay to test for compound auto fluorescence at 460 nm (blue) in HepG2 cells (AID 720687)
# Summary of the method: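 Blue-channel autofluorescence (Ex/Em 405/460 nm, triamterene-equivalent) was measured after 1 hr compound exposure at 37 C, 5% CO2. Cells were HepG2, plated overnight at 37 C in MEM plus 10% FBS.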
# [16] = qHTS assay for small molecule disruptors of the mitochondrial membrane potential (AID 720635); note: potency is the fitted concentration of half-maximal effect
# Summary of the method: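 Mitochondrial membrane potential tracked with Mito-MPS dye, red aggregates (ex 540/em 590 nm) against green monomers (ex 490/em 535 nm). Compound treatment 1 hr at 37C, dye 30 min in HepG2.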
# [17] = qHTS assay to test for compound auto fluorescence at 460 nm (blue) in HEK293 cells (AID 720678)
# Summary of the method: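 Intrinsic compound fluorescence is recorded in live HEK293 cultures after overnight incubation at 37C, 5% CO2, using excitation 405 nm and emission 460 nm. Values are referenced to triamterene.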
# [18] = qHTS assay to test for compound auto fluorescence at 535 nm (green) in HEK293 cell free culture (AID 720682)
# Summary of the method: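 No cells present: wells hold DMEM supplemented with 10% FBS, into which compound or vehicle is pinned. Green emission is then recorded (485 nm excitation, 535 nm emission) and scaled to fluorescein.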
# [19] = molecular target: Glucocorticoid receptor (Homo sapiens) (UniProt P04150); test: qHTS assay to identify small molecule antagonists of the glucocorticoid receptor (GR) signaling pathway (AID 720692; active = well fitted inhibition curve with a large enough effect in the signal ratio in the repeat runs, not every such curve was filed as active; the % refers to the signal ratio)
# Chain of Glucocorticoid receptor (Homo sapiens) (P04150 whole entry, looked up): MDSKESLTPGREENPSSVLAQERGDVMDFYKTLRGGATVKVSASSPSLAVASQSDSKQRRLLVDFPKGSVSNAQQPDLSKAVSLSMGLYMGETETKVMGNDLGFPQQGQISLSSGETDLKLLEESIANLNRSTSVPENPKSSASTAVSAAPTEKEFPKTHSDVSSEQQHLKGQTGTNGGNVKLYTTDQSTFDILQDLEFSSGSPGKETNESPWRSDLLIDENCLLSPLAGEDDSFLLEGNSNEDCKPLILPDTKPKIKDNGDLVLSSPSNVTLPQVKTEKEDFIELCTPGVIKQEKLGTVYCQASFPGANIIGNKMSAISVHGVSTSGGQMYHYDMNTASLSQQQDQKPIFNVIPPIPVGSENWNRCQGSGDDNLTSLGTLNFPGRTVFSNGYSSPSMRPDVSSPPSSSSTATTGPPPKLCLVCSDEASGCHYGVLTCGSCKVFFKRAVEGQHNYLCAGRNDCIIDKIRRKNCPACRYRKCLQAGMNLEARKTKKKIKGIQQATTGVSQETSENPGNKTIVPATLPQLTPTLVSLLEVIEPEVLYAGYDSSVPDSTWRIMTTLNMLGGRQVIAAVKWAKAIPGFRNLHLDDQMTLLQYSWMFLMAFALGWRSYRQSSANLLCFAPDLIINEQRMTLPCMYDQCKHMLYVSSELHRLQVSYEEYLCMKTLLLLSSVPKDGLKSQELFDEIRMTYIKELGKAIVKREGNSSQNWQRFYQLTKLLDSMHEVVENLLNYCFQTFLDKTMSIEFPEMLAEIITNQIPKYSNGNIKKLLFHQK
# Summary of the method: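 Quantitative HTS in antagonist format: HeLa cells expressing endogenous GR and a stably integrated GRE-bla reporter, stimulated with 5 nM dexamethasone (final) alongside test compounds for 18 h.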
# [20] = molecular target: Glucocorticoid receptor (Homo sapiens) (UniProt P04150); test: qHTS assay to identify small molecule agonists of the glucocorticoid receptor (GR) signaling pathway (AID 720691; active = well fitted activation curve with a large enough effect in the signal ratio in the repeat runs, not every such curve was filed as active; the % refers to the signal ratio)
# Summary of the method: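 Cells: GR-bla HeLa, endogenous GR with stably integrated GRE-beta-lactamase reporter. Treatment 18 h, 37 C, compounds delivered in DMSO. Detection via LiveBLAzer B/G FRET substrate, 2 h RT, fluorescence intensity.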
smiles,measurement,setting,value
CCc1nnc(NS(=O)(=O)c2ccc(N)cc2)s1,Potency,[1],inactive
same,Potency,[2],inactive
same,Potency,[3],inactive
same,Potency,[4],inactive
same,Potency,[5],inactive
same,outcome,[6],inactive
same,outcome,[7],inactive
same,outcome,[8],inactive
same,outcome,[9],inactive
same,outcome,[10],inactive
same,outcome,[11],inactive
same,outcome,[12],inactive
same,outcome,[13],inactive
same,outcome,[14],inactive
same,outcome,[15],inactive
CCCc1c2oc(C(=O)O)cc(=O)c2cc2c(=O)cc(C(=O)O)n(CC)c12,Potency,[1],inactive
same,Potency,[2],inactive
same,Potency,[3],inactive
same,Potency,[5],inactive
same,Potency,[16],inactive
same,outcome,[6],inactive
same,outcome,[7],inactive
same,outcome,[17],inactive
same,outcome,[8],inactive
same,outcome,[9],inactive
same,outcome,[10],inactive
same,outcome,[18],inactive
same,outcome,[11],inactive
same,outcome,[12],inactive
same,outcome,[13],inactive
same,outcome,[14],inactive
same,outcome,[15],inactive
same,Potency,[19],inactive
Cc1cccc(C)c1NC(=O)CN1CCCCCC1,Potency,[1],inactive
same,Potency,[2],inactive
same,Potency,[3],inactive
same,Potency,[5],inactive
same,outcome,[6],inactive
same,outcome,[7],inactive
same,outcome,[17],inactive
same,outcome,[8],inactive
same,outcome,[9],inactive
same,outcome,[10],inactive
same,outcome,[11],inactive
same,outcome,[12],inactive
same,outcome,[13],inactive
same,outcome,[14],inactive
same,outcome,[15],inactive
CCCCNc1ccc(C(=O)OCCN(CC)CC)cc1,Potency,[2],inactive
same,Potency,[3],inactive
same,Potency,[4],inactive
same,Potency,[5],inactive
same,Potency,[16],inactive
same,outcome,[6],inactive
same,outcome,[7],inactive
same,outcome,[17],inactive
same,outcome,[8],inactive
same,outcome,[9],inactive
same,outcome,[10],inactive
same,outcome,[18],inactive
same,outcome,[11],inactive
same,outcome,[12],inactive
same,outcome,[13],inactive
same,outcome,[14],inactive
same,outcome,[15],inactive
COc1cc(Cl)ccc1Cl,Potency,[1],inactive
same,Potency,[2],inactive
same,Potency,[4],inactive
same,Potency,[5],inactive
same,outcome,[6],inactive
same,outcome,[7],inactive
same,outcome,[9],inactive
same,outcome,[10],inactive
same,outcome,[11],inactive
same,outcome,[12],inactive
same,outcome,[13],inactive
same,outcome,[14],inactive
same,outcome,[15],inactive
same,Potency,[20],inactive
same,Potency,[19],inactive
CC(C)CCCCCCc1ccc(OCCOCCO)cc1,Potency,[1],inactive
same,Potency,[2],inactive
same,Potency,[4],inactive
same,Potency,[5],inactive
same,Potency,[16],inactive
same,outcome,[7],inactive
same,outcome,[17],inactive
same,outcome,[8],inactive
same,outcome,[9],inactive
same,outcome,[10],inactive
same,outcome,[11],inactive
same,outcome,[12],inactive
same,outcome,[13],inactive
same,outcome,[14],inactive
same,outcome,[15],inactive
CC(C)Nc1nc(N)nc(Cl)n1,Potency,[1],inactive
same,Potency,[3],inactive
same,Potency,[4],inactive
same,Potency,[5],inactive
same,Potency,[16],inactive
same,outcome,[6],inactive
same,outcome,[7],inactive
same,outcome,[17],inactive
same,outcome,[8],inactive
same,outcome,[9],inactive
same,outcome,[10],inactive
same,outcome,[18],inactive
same,outcome,[11],inactive
same,outcome,[12],inactive
same,outcome,[13],inactive
same,outcome,[14],inactive
same,outcome,[15],inactive
same,Potency,[19],inactive
CC[C@H]1CC[C@H](NCc2cc3c(cc2OC)[C@H]2C[C@H]2C(=O)N3C)[C@H](c2ccccc2)N1,Potency,[1],6.86 µM (active)
same,Potency,[3],inactive
same,Potency,[5],inactive
same,Potency,[16],inactive
same,outcome,[6],inactive
same,outcome,[7],inactive
same,outcome,[17],inactive
same,outcome,[8],inactive
same,outcome,[9],inactive
same,outcome,[10],inactive
same,outcome,[18],inactive
same,outcome,[11],inactive
same,outcome,[12],inactive
same,outcome,[13],inactive
same,outcome,[14],inactive
same,outcome,[15],inactive
same,Potency,[20],inactive
same,Potency,[19],inactive
c1ccc(CN(CC2=NCCN2)c2ccccc2)cc1,Potency,[2],inactive
same,Potency,[3],inactive
same,Potency,[4],inactive
same,Potency,[5],inactive
same,Potency,[16],inactive
same,outcome,[6],inactive
same,outcome,[7],inactive
same,outcome,[17],inactive
same,outcome,[8],inactive
same,outcome,[9],inactive
same,outcome,[10],inactive
same,outcome,[18],inactive
same,outcome,[11],inactive
same,outcome,[12],inactive
same,outcome,[13],inactive
same,outcome,[14],inactive
same,outcome,[15],inactive
CN(C)CC[C@@H](c1ccc(Cl)cc1)c1ccccn1,Potency,[1],inactive
same,Potency,[3],inactive
same,Potency,[4],inactive
same,Potency,[5],inactive
same,Potency,[16],inactive
same,outcome,[6],inactive
same,outcome,[7],inactive
same,outcome,[17],inactive
same,outcome,[8],inactive
same,outcome,[9],inactive
same,outcome,[10],inactive
same,outcome,[11],inactive
same,outcome,[12],inactive
same,outcome,[13],inactive
same,outcome,[14],inactive
same,outcome,[15],inactive
same,Potency,[20],inactive
same,Potency,[19],inactive
OCCN1CCN(CCO)CC1,Potency,[1],inactive
same,Potency,[2],inactive
same,Potency,[4],inactive
same,Potency,[5],inactive
same,outcome,[6],inactive
same,outcome,[7],inactive
same,outcome,[17],inactive
same,outcome,[8],inactive
same,outcome,[9],inactive
same,outcome,[10],inactive
same,outcome,[11],inactive
same,outcome,[12],inactive
same,outcome,[13],inactive
same,outcome,[14],inactive
same,outcome,[15],inactive
same,Potency,[20],inactive
COC(C)CCO (stereo unspecified),Potency,[1],inactive
same,Potency,[2],inactive
same,Potency,[4],inactive
same,outcome,[6],inactive
same,outcome,[7],inactive
same,outcome,[17],inactive
same,outcome,[8],inactive
same,outcome,[9],inactive
same,outcome,[10],inactive
same,outcome,[18],inactive
same,outcome,[11],inactive
same,outcome,[12],inactive
same,outcome,[13],inactive
same,outcome,[14],inactive
same,outcome,[15],inactive
CN(C)C(=O)NC1(c2ccccc2)CCN(CCC[C@]2(c3ccc(Cl)c(Cl)c3)CCCN(C(=O)c3ccccc3)C2)CC1,Potency,[1],inactive
same,Potency,[2],inactive
same,Potency,[4],inactive
same,Potency,[5],inactive
same,"fluorescence, relative to Rose Bengal",[6],-0.128% [at 18.6 µM]
same,"fluorescence, % of fluorescein control",[7],0.0153% [at 18.6 µM]
same,"fluorescence, % of triamterene",[17],-0.0808% [at 18.6 µM]
same,"fluorescence, % of fluorescent control",[8],-0.621% [at 18.6 µM]
same,"fluorescence, % of fluorescein",[9],-0.116% [at 18.6 µM]
same,"fluorescence, % of fluorescent control",[10],0.05% [at 18.6 µM]
same,activity change,[18],0.0134% [at 18.6 µM]
same,"fluorescence, % of fluorescent control",[11],-0.159% [at 18.6 µM]
same,"fluorescence, % of Rose Bengal",[12],-0.0596% [at 18.6 µM]
same,"fluorescence, % of fluorescent control",[13],-0.114% [at 18.6 µM]
same,"fluorescence, % of fluorescein control",[14],0.0302% [at 18.6 µM]
same,"fluorescence, % of fluorescent control",[15],-0.0586% [at 18.6 µM]
same,Potency,[20],inactive
same,Potency,[19],inactive
CC(C)NC[C@@H](O)COc1cccc2ccccc12,Potency,[1],inactive
same,Potency,[3],inactive
same,Potency,[4],inactive
same,Potency,[5],inactive
same,outcome,[6],inactive
same,outcome,[7],inactive
same,outcome,[17],inactive
same,outcome,[9],inactive
same,outcome,[10],inactive
same,outcome,[11],inactive
same,outcome,[12],inactive
same,outcome,[13],inactive
same,outcome,[14],inactive
same,outcome,[15],inactive
Cc1cc2nc(N)sc2cc1C,Potency,[1],inactive
same,Potency,[3],inactive
same,Potency,[4],inactive
same,Potency,[5],inactive
same,Potency,[16],49 µM (active)
same,outcome,[6],inactive
same,outcome,[7],inactive
same,outcome,[17],inactive
same,outcome,[9],inactive
same,outcome,[18],inactive
same,outcome,[11],inactive
same,outcome,[12],inactive
same,outcome,[13],inactive
same,outcome,[14],inactive
same,outcome,[15],inactive
same,Potency,[20],inactive
same,Potency,[19],inactive

# Source: PubChem BioAssay (Tox21)
